# Bioassay records deposited in PubChem BioAssay by The Scripps Research Institute Molecular Screening Center.
# MITF primary: MITF inhibitors, primary screen, biochemical, AlphaScreen, human; Microphthalmia-associated transcription factor (Homo sapiens), O75030; AlphaScreen MITF homodimerization, bead proximity signal; inhibition, % at 2.6 µM; 0.91% of 650,000 active; AID 1259374, 2018; in the data active = inhibition above about 50%
# GPR151 activ: activators of human GPR151, primary screen, cell-based, PathHunter beta-arrestin, luminescence | 1% of 650,000 active | activation, % at 11.2 µM | PathHunter beta-arrestin GPR151 cells; in the data active = activation above about 4.9%
# Target sequence (Q8TDV0 whole entry, looked up): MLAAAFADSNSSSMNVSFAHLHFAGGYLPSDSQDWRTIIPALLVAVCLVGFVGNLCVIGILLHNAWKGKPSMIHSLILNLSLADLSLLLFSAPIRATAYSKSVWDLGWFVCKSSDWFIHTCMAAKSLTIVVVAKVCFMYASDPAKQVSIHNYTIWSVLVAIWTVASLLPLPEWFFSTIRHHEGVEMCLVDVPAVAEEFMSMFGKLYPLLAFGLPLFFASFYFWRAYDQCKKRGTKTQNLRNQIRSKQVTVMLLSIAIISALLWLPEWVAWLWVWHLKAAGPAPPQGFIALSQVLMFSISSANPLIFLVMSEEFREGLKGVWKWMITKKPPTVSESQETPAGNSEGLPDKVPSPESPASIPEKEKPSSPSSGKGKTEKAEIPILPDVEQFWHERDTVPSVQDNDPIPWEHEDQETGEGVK
# TEAD-YAP block: TEAD-YAP interaction inhibition, primary screen, TEAD-YAP interaction inhibitor project, luminescence, HEK-TIYL cells | 1.4% of 640,000 active | AID 1259422, 2018 | TEAD-Gal4/YAP UAS-luciferase luminescence | inhibition, % at 9.12 µM; in the data active = inhibition above about 32%
# FBW7 activator: FBW7 E3 ligase activators, primary screen, biochemical, AlphaScreen, human; AID 1259310, 2017; normalized activity (activation), % at 26.1 µM; 0.13% of 650,000 active; AlphaScreen FBW7–phospho-cyclin E peptide binding, activator screen; F-box/WD repeat-containing protein 7 (Homo sapiens), Q969H0; in the data active = normalized activity above about 1.9%;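 also: purified mutant Fbw7 with reduced substrate affinity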
# GPR151 conf act: GPR151 activators, triplicate retest, confirmation, cell-based, PathHunter beta-arrestin, luminescence. shares compounds with GPR151 activ. GPR151 PathHunter beta-arrestin cells, 90 min; % of EA-reagent control over plate median. activation, % at 11.2 µM. 6,700 tested, under 10 active. AID 1508609, 2020;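 active = mean percent activation across replicates above the confirmation screen cutoff of 4.91%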
# GPR119 ag: GPR119 activators in beta-arrestin cells, counter-screen for GPR151 activator project, cell-based, PathHunter beta-arrestin, luminescence, triplicate. shares compounds with GPR151 activ. 90 min; 0 = compound-well median, 100 = enzyme-acceptor control. activation, % at 11.2 µM. 0.3% of 6,700 active. AID 1508611, 2020;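 active = mean percent activation in the counterscreen above 29.09%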;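 also: counterscreen on off-target GPR119 to flag nonselective hits from the GPR151 activator screen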
# Hits are given with their value; 0 = inactive; - = no result given; ! = a repeat was not active. Rows were chosen to be rich in hits. Some 3.5% of all compounds tested hit in one or more screens of this group.
SMILES,MITF primary,GPR151 activ,TEAD-YAP block,FBW7 activator,GPR151 conf act,GPR119 ag
CC(=O)N1CCN(Cc2ccc3c(c2)CN(Cc2cccn2-c2ccccn2)CCO3)CC1,0,0,0,0,-,-
O=C(Nc1ccc(O)cc1)c1oc(=O)c2ccccc2c1-c1ccccc1,0,0,0,0,-,-
C#CCN(CC#C)c1cccc(Cl)c1,0,8.2,0,0,0,0
CCCC(=O)Nc1nn2c(CCC)nnc2s1,0,0,0,0,-,-
CCc1ccc(NC(=O)CSc2nc3ncccc3[nH]2)cc1,0,6.5,0,0,0,0
Cc1ccc(S(=O)(=O)N2CCN(C/C=C/c3ccccc3)CC2)cc1,0,0,0,0,-,-
NC(=O)C1CCN(C(=O)C(=O)c2cn(CC(=O)N3CCCCCC3)c3ccccc23)CC1,0,6.2,0,0,0,0
CCCNC(=O)C(=O)NCCc1ccc(OC)c(OC)c1,0,6.2,0,0,0,0
COc1ccc(OC)c(NC(=O)c2cc(S(=O)(=O)N3CCN(c4ccccc4OC)CC3)ccc2F)c1,0,0,0,0,-,-
CCCNC(=O)c1cnc(-c2ccc(N3CCOCC3)nc2)s1,0,0,0,0,-,-
CC(C)OC(=O)C1C2C=CC3(CN(Cc4ccccc4)C(=O)C13)O2 (configuration not stated),0,5.5,0,0,0,0
CCCN(CCC)S(=O)(=O)c1ccc(F)c(C(=O)Nc2ccc(OC)cc2)c1,0,0,0,0,-,-
COc1cc(OC)cc(C(=O)N2CCN(C3CCCCC3)CC2)c1,0,5.0,0,0,0,0
c1ccc(-n2ncc3c(Nc4cccc5ccccc45)ncnc32)cc1,0,5.7,0,0,0,0
CCC(=O)NC(c1cccs1)c1cc([N+](=O)[O-])c2cccnc2c1O (configuration not stated),0,0,0,0,-,-
CC1CCCC(NC(=O)c2ccc(CNC(=O)c3cccc(Br)c3)cc2)C1C (configuration not stated),0,0,0,0,-,-
O=c1[nH]cc(N=Cc2ccc(O)cc2)c(=O)[nH]1,0,0,0,0,-,-
O=C(NNc1ccc(S(=O)(=O)N2CCCC2)cc1[N+](=O)[O-])c1cccs1,0,0,0,0,-,-
O=C(NCCCCc1ccccc1)c1cc([N+](=O)[O-])cc([N+](=O)[O-])c1,0,11,0,0,0,0
O=C(N/N=C/c1ccco1)c1cc(Cl)ccc1O,0,0,0,0,-,-
CCCCN(CC)c1ncnc2scc(-c3ccccc3)c12,0,8.0,0,0,0,0
CCCN(CCC)C(=O)Cc1ccc(Br)cc1,0,8.4,0,0,0,0
Cc1cc(NS(=O)(=O)c2ccc(NC(=O)c3ccc([N+](=O)[O-])s3)cc2)no1,0,0,0,0,-,-
Cc1ccc(CNC(=O)c2nnc(Cc3cccc(Cl)c3)o2)cc1,0,7.4,0,0,0,0
C/C(=N\Nc1nc2c(c(=O)[nH]c(=O)n2C)n1CCc1ccccc1)c1ccccc1O,0,0,0,0,-,-
SMILES,MITF primary,GPR151 activ,TEAD-YAP block,FBW7 activator,GPR151 conf act,GPR119 ag
COc1ccc(/C=C2\N=C(c3cccc(I)c3)OC2=O)cc1OC(C)=O,0,0,0,0,-,-
COc1cc(S(=O)(=O)N2CC(C)OC(C)C2)ccc1Cl (configuration not stated),0,8.0,0,0,0,0
COc1ccccc1NC(=O)N1CCC(C(=O)c2ccc(F)cc2)CC1,0,5.7,0,0,0,0
CCC(CC)NC(=O)c1ccc(C)c([N+](=O)[O-])c1,0,5.2,0,0,0,0
COC(=O)c1ccc2c(=O)n(CCc3ccc(S(N)(=O)=O)cc3)c(SCC(=O)c3ccccc3)nc2c1,0,0,0,0,-,-
COc1cc(OC)c(-n2c(C)cc(/C=C3/C(=N)N4OC(C)=CC4=NC3=O)c2C)cc1Cl,0,0,0,0,-,-
COc1ccc2cc(/C=N/Nc3ccccn3)c(Cl)nc2c1,0,12,0,0,0,0
CCCOc1ccccc1/C=C1/C(=O)ON=C1C,0,7.4,0,0,0,0
Cc1cc(C)cc(C(=O)O/N=C(\N)c2ccc([N+](=O)[O-])cc2)c1,0,0,0,0,-,-
CCOC(=O)c1ccccc1NC(=O)CN(c1ccccc1F)S(C)(=O)=O,0,5.0,0,0,0,0
COc1ccc(Nc2nc(NCCCN3CCOCC3)c3cc(OC)c(OC)cc3n2)cc1,0,0,0,0,-,-
CCCN(CCC)S(=O)(=O)c1ccc(NS(C)(=O)=O)cc1,0,0,0,0,-,-
COc1ccc(CN2CCN(Cc3cc(OC)c4c(c3)OCO4)CC2)c(OC)c1,0,0,0,0,-,-
Cc1ccc(N(CC(=O)Nc2ccccc2F)S(C)(=O)=O)cc1Cl,0,15,0,0,0,0
COCCOc1cc(-c2cn[nH]c2)ccc1NC(=O)[C@H]1Cc2cc(OC)ccc2CN1,0,0,0,0,-,-
CCCCOC(=O)C1=C(C)Nc2ncnn2C1c1ccccc1C (configuration not stated),0,0,0,0,-,-
Cn1cc(-c2cnc3c(n2)[nH]c(=O)n3CC2CC2)cn1,0,7.7,0,0,0,0
O=C(CSc1ncnc2nc[nH]c12)NCC1CCCO1 (configuration not stated),0,0,0,0,-,-
Cc1cc(/C=C(/C#N)C(=O)NCc2ccccc2)c(C)n1-c1ccc(C(=O)O)cc1,0,0,0,0,-,-
CCCOC(=O)C1=C(C)NC2=C(C(=O)CCC2)C1c1cccnc1 (configuration not stated),0,6.1!,0,0,0,0
O=C(CSc1nc2ccccc2[nH]1)Nc1cccc(Cl)c1,0,5.1,0,0,0,0
Cc1nc2c(nnn2Cc2ccccc2)c(=O)n1Cc1ccccc1,0,10,0,0,0,0
CC1CN(Cc2nc3scc(-c4cccs4)c3c(=O)[nH]2)CC(C)O1 (configuration not stated),0,0,0,0,-,-
CCOc1ccc(NC(=O)CC2S/C(=N\N=C(/C)c3ccc(F)cc3)NC2=O)cc1 (configuration not stated),0,0,0,0,-,-
CC1(C)[C@H]2CC=C(CN3CCC(n4nccc4NC(=O)CCOc4ccccc4)CC3)[C@@H]1C2,0,5.3,0,0,0,0
CC1CCCN(S(=O)(=O)c2cccs2)C1 (configuration not stated),0,10.0,0,0,0,0
CCC(C(=O)N/N=C/C=C/c1ccccc1)C(=O)N/N=C/C=C/c1ccccc1,0,0,0,0,-,-
CC(=O)Nc1ccc(Nc2nc(Nc3nccc4ccccc34)ncc2C)cc1,0,0,0,0,-,-
